From PubChem BioAssay AID1347416 (National Center for Advancing Translational Sciences (NCATS), 2020)
Out of some 4,100 compounds screened, about 1,600 (39%) were called active. About 25% were inconclusive and are not listed. Calls follow the shape of the dose curve; as a rule, active = well fitted inhibition curve with a large enough effect; inconclusive = small, poorly fitted or top-dose-only effect; inactive = no such curve, though single readings can be large or run the other way. The list shows a part of the results.

Experiment: qHTS Validation assay for Inhibitors of Plasmodium falciparum Dd2 growth in vitro; also: nearly all actives have a fitted effect of over 70% in size
Conditions: P. falciparum Dd2 in RBCs, SYBR Green growth, 72 h; series mostly up to 28.7 µM; activity change, negative = inhibition: at the top concentration
Method in brief: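 P. falciparum Dd2-infected red blood cells (2.5% hematocrit, 0.3% parasitemia) grown 72 h at 37 °C under 5% O2 with compounds in a titration, 29 uM to 0.5 nM final. Growth read as SYBR Green-1 fluorescence after ~16 h lysis; artesunate 300 nM as positive control.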
% is scaled to controls: 0 for no effect and ±100 for the full control effect; potency is read from the fitted curve at half-maximal effect.

Row | Compound | activity change, negative = inhibition | Potency
1 | CCCCCCc1cc2cc(-c3nnc(-c4ccc(C)cc4)o3)c(=O)oc2cc1O | 75.9% (inactive) | 
2 | O=S(=O)(c1ccc(Cl)cc1)N1CCN(C(=S)NCC2CCCO2)CC1 (stereo not drawn) |  | 1.88 µM (active)
3 | Cc1oc2ccc(O)c(CN(C)Cc3ccccc3)c2c1C(=O)Nc1cccc(C(F)(F)F)c1 |  | 2.11 µM (active)
4 | Cc1ccc(S(=O)(=O)c2nc(S(=O)(=O)c3ccccc3)sc2NCCCOC(C)C)cc1 |  | 0.596 µM (active)
5 | CCc1noc(-c2cn(C3CCCN(C(=O)c4ccc5c(c4)OCO5)C3)nn2)n1 (stereo not drawn) | -13.6% (inactive) | 
6 | CN1c2cc(C(=O)NCc3ccc(F)cc3)ccc2C(=O)N2CCCCCC21 (stereo not drawn) | 10% (inactive) | 
7 | CCN1CCN(c2cc(C)c3cc(NC(=O)/C=C/c4ccc(OCCC(C)C)cc4)ccc3n2)CC1 |  | 2.11 µM (active)
8 | CC(C)N(Cc1nc2ccccc2[nH]1)C(C)C | -3.28% (inactive) | 
9 | CCc1ccc(C(=O)N2C[C@@H](CO)[C@H](c3ccccn3)C2)cc1 | 3.1% (inactive) | 
10 | COc1ccc(Oc2c(C(F)(F)F)oc3c(CN4CCCC(C)C4)c(O)ccc3c2=O)cc1 (stereo not drawn) |  | 2.37 µM (active)
11 | COc1cccc(NC(=O)c2sc3nc(C)c(C(=O)Nc4ccc(C)cc4C)c(-c4ccccc4Cl)c3c2N)c1 |  | 2.66 µM (active)
12 | Cc1ccc(S(=O)(=O)N2CCN(C(=S)NCc3ccc4c(c3)OCO4)CC2)cc1 |  | 2.37 µM (active)
13 | COc1ccc(-c2ncc3c(n2)OCCN(Cc2ccccc2)C3=O)cc1 | -13.6% [at 43.1 µM] (inactive) | 
14 | CCCn1c(C)cnc1CC1CCN(S(=O)(=O)c2ccc3c(c2)CCC3)C1 (stereo not drawn) |  | 9.44 µM (active)
15 | CCc1nc2c(c(-c3ccc(O)cc3)n1)CCN(Cc1ccc(OC(F)(F)F)cc1)CC2 |  | 1.5 µM (active)
16 | CCOc1ccccc1CN1C[C@@H]2C(=O)N(CCN3CCc4ccccc4C3)C(=O)[C@@H]2C1 | -14.9% (inactive) | 
17 | CC(C)(C)NC(=O)c1ccc(-c2nnc3ccc(NC(=O)C4CC4)cn23)cc1 |  | 9.44 µM (active)
18 | Cc1cnc(C(=O)Nc2cccc3cccnc23)cn1 |  | 2.66 µM (active)
19 | CCc1nc2c(c(-c3ccc(Cl)cc3)n1)CCN(CC1CCCCC1)CC2 | -2.24% (inactive) | 
20 | N#Cc1cccc(S(=O)(=O)N2CC(C(=O)NC3CCCCC3)C3(CCOCC3)C2)c1 (stereo not drawn) | 11.3% (inactive) | 
21 | CCC(C)NC(=O)C1COC2(CCN(C(=O)c3cccc(Cl)c3)CC2)N1C(=O)c1ccccc1C (stereo not drawn) | -20% (inactive) | 
22 | COc1cc2c(Nc3ccc(Br)cc3F)ncnc2cc1OCC1CCN(C)CC1 |  | 5.96 µM (active)

Row | Compound | activity change, negative = inhibition | Potency
23 | O=C(c1ccc(C(F)(F)F)cc1)N1CCC2(CC1)C(=NC1CCCCC1)NC(=O)N2c1cc(F)cc(F)c1 | -25.9% (inactive) | 
24 | COc1cc(C)ccc1OCCSc1nc2ccc(NC(=O)c3cccs3)cc2s1 |  | 13.3 µM (active)
25 | O=C(c1cnn2c(C(F)F)cc(-c3ccccc3)nc12)N1CCCCC1c1cccnc1 (stereo not drawn) |  | 8.41 µM (active)
26 | COc1ccc(C(O)(CCC(C)C)C(CN2CCOCC2)c2ccc(Cl)cc2)cc1 (stereo not drawn) |  | 6.68 µM (active)
27 | COc1cc(C(=O)OCC(=O)N2CCCCC2C)cc(NC(=O)c2cccs2)c1OC (stereo not drawn) |  | 0.473 µM (active)
28 | Fc1ccc(F)c(Nc2c3c(nc4ccc(Cl)cc24)CCC3)c1 | -26.2% (inactive) | 
29 | CCN1c2cc(C(=O)Nc3cccc(Cl)c3)ccc2C(=O)N2CCCCC21 (stereo not drawn) | 8.46% (inactive) | 
30 | Cc1ccc(Sc2ccc(N3CCCC(C(=O)Nc4ccc(F)c(Cl)c4)C3)nn2)cc1 (stereo not drawn) | -3.9% (inactive) | 
31 | O=C(C[C@@H]1CCNC[C@@H]1Cc1cc(CSc2ccccc2)on1)N1CCN(c2ccccc2)CC1 |  | 8.41 µM (active)
32 | CCc1ccc(Oc2c(C(F)(F)F)oc3c(CN4CCN(C)CC4)c(O)ccc3c2=O)cc1 |  | 0.75 µM (active)
33 | COc1ccccc1N1CCN(CCCNC(=O)c2cnn(-c3ccccc3Cl)c2C2CCN(C(=O)OC(C)(C)C)CC2)CC1 |  | 2.37 µM (active)
34 | CCc1cccc(NC(=O)C2CCN(C(=O)c3nnn4c3COC(c3ccc(C)cc3)C4)CC2)c1 (stereo not drawn) | -9.76% (inactive) | 
35 | CCN1CCCC(c2nc3ccc(F)cc3c(=O)[nH]2)C1 (stereo not drawn) | -2.32% [at 43.1 µM] (inactive) | 
36 | CCCc1noc(-c2cn(C3CCN(C(=O)Cc4cccc(F)c4)CC3)nn2)n1 | -15.8% (inactive) | 
37 | COc1cc(O)c(C(CCN2CCCC(C)C2)c2cc(OC)c(OC)c(OC)c2)c(OC)c1 (stereo not drawn) |  | 1.88 µM (active)
38 | COCCN(CC1CCCO1)c1nc(CCN)nc2ccccc12 (stereo not drawn) | 52.7% (inactive) | 
39 | CCc1ccc(CN(Cc2ccco2)C(=O)c2cc(-c3ccc(Cl)cc3)on2)cc1 | 72.8% (inactive) | 
40 | Cc1nc2c(c(-c3ccc(O)cc3)n1)CN(Cc1ccc(C(F)(F)F)cc1)CCC2 |  | 4.22 µM (active)
41 | C/C(=N\OCc1cccc(C(=O)O)c1)c1ccc(Cl)cc1 | 6.57% (inactive) | 
42 | O=C(NC(=S)Nc1ccc(NC(=O)c2cccs2)cc1)c1ccco1 |  | 9.44 µM (active)
43 | COc1ccc([C@@H]2CN(C(=O)CCc3c(C)noc3C)C[C@H]2N(C)C)cc1 | 4.96% (inactive) | 
44 | O=C(NCc1ccc2c(c1)OCO2)c1cnc2c(c1)N([S+](=O)([O-])c1cccnc1)CCC2 | 1.02% (inactive) | 

Row | Compound | activity change, negative = inhibition | Potency
45 | COc1cccc(C(NC(C)=O)c2ccc3cccnc3c2O)c1 (stereo not drawn) |  | 4.22 µM (active)
46 | Cc1cn2nc(-c3nc(C4CCCN(C(=O)Cc5ccsc5)C4)no3)cc2c(=O)[nH]1 (stereo not drawn) | 2.56% (inactive) | 
47 | O[C@]1(c2ccccc2)CCN(Cc2ccco2)C[C@H]1N1CCCC1 |  | 8.41 µM (active)
48 | CC(C)c1ccc(NC(=O)CSc2nc(=O)n(Cc3ccccn3)c3c2CCC3)cc1 | -16.5% (inactive) | 
49 | Cc1ccc(C2Cn3cnc(C(=O)N4CCC(C(=O)NCc5ccco5)CC4)c3CO2)cc1 (stereo not drawn) | -7.92% (inactive) | 
50 | Cc1ccc(CN2CCc3nc(C(=O)Nc4nc(C)cs4)oc3CC2)cc1 | -27.9% [at 43.1 µM] (inactive) | 
51 | Cc1ccc(NC(=O)c2cc3n(n2)CC(c2ccc(Cl)cc2)OC3)cc1 (stereo not drawn) | 3.18% (inactive) | 
52 | CCOC(=O)c1cc(-c2ccc(OC)cc2)n(CCC(=O)Nc2cccc(C(C)=O)c2)c1C |  | 0.211 µM (active)
53 | Cc1cc(C(=O)Nc2cc(C)n(Cc3ccc(Cl)cc3)n2)no1 | -24.4% (inactive) | 
54 | CCCC(=O)NC(c1ccccc1)c1ccc2cccnc2c1O (stereo not drawn) |  | 6.68 µM (active)
55 | O=C(Nc1ccc(Cl)cc1)N1CCn2c(nn(-c3ccc([N+](=O)[O-])cc3)c2=O)C1 | 26.1% (inactive) | 
56 | Cc1cn2nc(-c3nc(C4CCCN(C(=O)c5cccs5)C4)no3)cc2c(=O)[nH]1 (stereo not drawn) | -8.72% (inactive) | 
57 | C=CCOC(=O)Nc1nc2c(s1)C[C@@H]1[C@](C)(CO)[C@H](O)CC[C@@]1(C)[C@@H]2CC(=O)NC1CCCCC1 |  | 3.76 µM (active)
58 | CC(=O)Nc1ccc(NS(=O)(=O)c2cc(Br)cc3c2N(C(=O)C2CC2)CC3)cc1 | 25.6% (inactive) | 
59 | COc1cccc(CNC(=O)N[C@@H]2CN(Cc3ccncc3)C[C@H]2CN(C)C)c1 | 0% (inactive) | 
60 | COc1cncc(Nc2cnc3ccc(-c4ccc(F)cc4)nn23)c1 |  | 3.06 µM (active)
61 | CC1CCN(c2nc3c(S(=O)(=O)c4ccccc4)nnn3c3ccc(Cl)cc23)CC1 |  | 2.66 µM (active)
62 | COc1cccc(CN(C)C2CCc3ccccc32)c1 (stereo not drawn) | -11.5% [at 43.1 µM] (inactive) | 
63 | Cc1ccc(N=Nc2ccc(O)c3ncccc23)cc1 | 62.4% (inactive) | 
64 | COc1ccc(C(=O)N2CCCC(n3cc(-c4nc(C(C)C)no4)nn3)C2)cn1 (stereo not drawn) | 0.265% (inactive) | 
65 | Cc1ccc(-c2onc3ccc(C(=O)O)cc23)cc1 | 19.2% (inactive) | 
66 | Cc1nn2c(c1-c1ccccc1-c1ccccc1)N(CC1CC1)CCC2 |  | 0.968 µM (active)

Row | Compound | activity change, negative = inhibition | Potency
67 | COc1ccc(C(=O)N2CCC3(CC2)COc2ccccc2CN3)cc1 |  | 10.6 µM (active)
68 | Cc1ccc(Nc2cc(=O)oc3ccccc23)c(C)c1 | -20.1% (inactive) | 
69 | Nc1nc(N)c2c(ccc3nccc32)[nH]1 | 7.51% (inactive) | 
70 | O=C1CC(c2ccccc2)N(Cc2ccncc2)CCCN(S(=O)(=O)c2cccs2)CCN1 (stereo not drawn) |  | 6.68 µM (active)
71 | CCCn1ccc2sc(C)c(C(=O)O)c2c1=O | 8.71% (inactive) | 
72 | CN(C)CCCNc1c2ccccc2nc2ccccc12 |  | 4.22 µM (active)
73 | O=c1[nH]c(N2CCOCC2)nc2c1CCN(Cc1ccc(Cl)cc1F)CC2 |  | 3.35 µM (active)
74 | Cn1cccc1C(=O)N1CC[C@H](NC(=O)Nc2ccc(F)cc2F)[C@H]1C(=O)N[C@H](Cc1ccccc1)C(N)=O | 35.9% (inactive) | 
75 | CCc1ccc(C2=CC(c3cccc(C)c3)n3c(nc4ccccc43)N2)cc1 (stereo not drawn) |  | 15 µM (active)
76 | COCCN1C(=O)CS(=O)(=O)C12CCN(C(=O)C1(c3ccccc3)CC1)CC2 | 1.25% (inactive) | 
77 | Cc1[nH]c2c(C)cccc2c(=O)c1Br |  | 5.31 µM (active)
78 | O=C1Nc2ccccc2CC12CCCCN2Cc1ccc(C(F)(F)F)cc1 (stereo not drawn) | 10.3% (inactive) | 
79 | c1cc(-c2noc([C@@H]3Cc4nc[nH]c4CN3CC3CCCCC3)n2)ccn1 |  | 21.7 µM (active)
80 | CCCN(CC1CCOC1)S(=O)(=O)c1ccc(C)c(C)c1 (stereo not drawn) | 13.2% (inactive) | 
81 | O=C(c1cc(NC(=O)C23CC4CC(CC(C4)C2)C3)cc(NC(=O)C23CC4CC(CC(C4)C2)C3)c1)N1CCCCC1 |  | 5.96 µM (active)
82 | C#Cc1ccc(C(=O)Nc2ccc(N3CCC(C)CC3)c(C(N)=O)c2)cc1 |  | 6.68 µM (active)
83 | CC(C)CN1C(=O)c2ccccc2C(C(=O)Nc2nccs2)C12CCCC2 (stereo not drawn) |  | 8.41 µM (active)
84 | O=C(Nc1ccc(F)c(F)c1)c1ccc(=O)n(Cc2ccc(F)cc2)c1 | 3.37% (inactive) | 
85 | COc1ccc(/C=N/Nc2cc(C)nc(-n3nc(C)cc3C)n2)c(OC)c1 |  | 5.31 µM (active)
86 | COc1ccc2c(C)c(C(=O)N3CC(Oc4c(C)cccc4C)C3)oc2c1 | 41.8% (inactive) | 
87 | Cc1cc(Nc2sc(C(=O)c3ccc(F)cc3)c(N)c2C(=O)Nc2ccc(F)cc2)ccc1Cl |  | 0.75 µM (active)
88 | COc1ccc(C(O)(CCC(C)C)C(CN2CCOCC2)c2ccccc2)cc1 (stereo not drawn) |  | 5.31 µM (active)
